Compound activity: PubChem, National Center for Advancing Translational Sciences (NCATS)
LmPK inh – blocks Leishmania mexicana pyruvate kinase activity; Q27686; purified LmPK, Kinase-Glo ATP luminescence, 1 h; Potency, µM (doses to about 57.5 µM), for inactives: at the top dose activity change, negative = inhibition, most hits filed as inhibitors; 0.37% of 290,000 active; further: potency means the concentration at half of the fitted maximal effect; on the % scale 0 is the no-effect control and ±100 the full control effect
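Pyruvate kinase activity monitored as ATP production (luciferase luminescence). Conditions: 0.1 nM enzyme, 0.5 mM PEP, 0.1 mM ADP, 1 h, RT; normalized against uninhibited and no-enzyme wells.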
Giardia FBPA inh – Giardia lamblia aldolase inhibition; A8B2U2; Potency, µM (titrated, usually from 59.6 µM), for the others: at the top dose activity, negative = inhibition, actives largely listed as inhibitors; purified Giardia FBPA; 0.71% of 290,000 active; further: potency means the concentration at half of the fitted maximal effect; on the % scale 0 is the no-effect control and ±100 the full control effect; nearly all actives have a fitted effect of over 55% in size
Target sequence (A8B2U2 whole entry, looked up): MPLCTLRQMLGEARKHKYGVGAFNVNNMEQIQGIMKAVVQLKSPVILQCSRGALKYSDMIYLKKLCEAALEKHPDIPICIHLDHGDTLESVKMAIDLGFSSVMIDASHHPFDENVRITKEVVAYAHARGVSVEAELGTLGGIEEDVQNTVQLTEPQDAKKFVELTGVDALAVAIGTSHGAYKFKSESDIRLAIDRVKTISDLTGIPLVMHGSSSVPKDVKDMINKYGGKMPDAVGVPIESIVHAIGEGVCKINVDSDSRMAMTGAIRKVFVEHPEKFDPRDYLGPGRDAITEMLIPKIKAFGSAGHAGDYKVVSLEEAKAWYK
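Giardia FBPA (40 nM reagent) was preincubated 10 min at RT with compound (up to 57.5 uM final), then substrate plus GAPDH/TPI/NAD/arsenate coupling system with diaphorase/resazurin was added; resorufin fluorescence (525/598 nm) was read after 20 min.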
Shiga inhibitor – blocks Shiga toxin action in Vero cells. Vero cells, Shiga toxin protein synthesis inhibition reporter. inhibition, % at 38.7 µM. 9.2% of 290,000 active; in the data active means inhibition mostly above about 28%, no sharp cut-off; inactive means mostly below about 43%; further: 0% is about no effect
TbPYK inhibitor – inhibitors of Trypanosoma brucei pyruvate kinase | Q57TT1 | TbPYK enzyme, Kinase-Glo Plus ATP luminescence, 45 min | Potency, µM (highest dose often 76.8 µM), without a hit: at the highest dose activity, negative = inhibition, actives largely listed as inhibitors | 0.12% of 410,000 active | AID 624173; further: potency means the concentration at half of the fitted maximal effect; on the % scale 0 is the no-effect control and ±100 the full control effect; nearly all actives have a fitted effect of over 50% in size
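Enzyme and substrate buffer are dispensed first and compound is pin-transferred. ADP at 130 uM final then starts the reaction, which runs 45 min at room temperature. Detection reagent is added for 10 min before luminescence is imaged.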
Cycloheximide cs – affects cycloheximide protein synthesis inhibition readout, counter-screen | max response, % | cell reporter, cycloheximide protein synthesis inhibition counterscreen | 12% of 300,000 active; in the data active means max response mostly above about 13%, no sharp cut-off; inactive means mostly below about 14%; further: read at 38.3 µM for the half of the compounds with a filed dose; 0% is about no effect
Sm TGR inh – S. mansoni TGR enzyme inhibition; 3% of 360,000 active; AID 485364; Potency, µM (series often up to 114 µM), for inactives: at the top dose activity change, negative = inhibition, actives largely listed as inhibitors; purified TGR, DTNB reduction, TNB absorbance 405 nm; further: potency means the concentration at half of the fitted maximal effect; on the % scale 0 is the no-effect control and ±100 the full control effect; nearly all actives have a fitted effect of over 60% in size
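First, TGR (20 nM dispensed) and NADPH were mixed with compound. Second, a 15 min room-temperature incubation followed. Third, further NADPH and then DTNB were added to start the reaction. Finally, TNB absorbance was monitored kinetically.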
The depositor's hits bear a star; ? = inconclusive; nt = not tested or not shown; + = active, no number. This is one part of a sample in which hits are shown more often than they occur. Unless noted, the call rests on the fitted dose curve; in most records, active means well fitted curve in the direction sought with a large enough effect; inconclusive means small, poorly fitted or top-dose-only effect, or another doubt; inactive means no such curve, though single readings can be large; an effect the other way counts as inactive or inconclusive.

SMILES	LmPK inh	Giardia FBPA inh	Shiga inhibitor	TbPYK inhibitor	Cycloheximide cs	Sm TGR inh
CCCCCCC#Cc1ccc2c(c1)COc1c3ccccc3nn1-2	-14%	4%	18	-1%	3	6%
CN(Cc1ccc(C(C)(C)C)cc1)c1cccc2ccccc12	nt	nt	nt	0%	nt	nt
CCCNC(=O)c1ccc(N2CCC3(CC2)CC(c2cccc(Br)c2)=NO3)c(NC(=O)c2ccc(Cl)c([N+](=O)[O-])c2)c1	nt	nt	nt	1%	nt	-3%
Cc1cccc(NC(=O)CC2C(=O)OCCN2Cc2ccccc2)c1 (configuration not stated)	nt	nt	nt	-1%	nt	-23%
O=C(Nc1ccc2c(c1)OCO2)C1COc2ccccc2O1 (configuration not stated)	-6%	-4%	107*	-7%	36*	53%
O=C(CCNS(=O)(=O)c1cccs1)N1CCCCCC1	1%	4%	102*	-13%	33*	20%
CCc1nc2sc3c(N4CCCCC4)ncnc3c2c2c1CCCC2	nt	nt	nt	-4%	nt	-3%
Cc1ccc(NC(=O)c2ccc(Cl)c(NC(=O)c3cccs3)c2)cc1	-5%	nt	45	-4%	53*	2%
COc1ccc(CNC(=S)Nc2cccc(F)c2)cc1	-3%	2%	28*	3%	12*	?
CCC(C(=O)NCc1ccco1)N(C(=O)CNS(=O)(=O)c1ccccc1)C1CCCCC1 (configuration not stated)	-1%	1%	-8	0%	1	45µM*
Cc1cc2nc(-c3ccc(SCc4ccccn4)nc3)[nH]c2cc1C	-7%	-21%	98*	-3%	34*	3%
CC1(C)CC(=O)C2=C(C1)OC(N)=C(C#N)C21CCC2(CC1)OCCO2	4%	?	-3	-10%	3	22µM*
O=C(Nc1ccc(Cl)cn1)C1CC1	2%	1%	11	-15%	8	0%
CC(=O)c1cccc(NC(=O)c2cc3c(s2)-c2c(C)cccc2OC3)c1	nt	nt	nt	4%	nt	-9%
CN1C(=O)Cc2cc(S(=O)(=O)CCC(=O)N3CCN(c4cccc(Cl)c4)CC3)ccc21	nt	nt	nt	-2%	nt	2%
COc1cc(Cl)ccc1OCc1cc(C(=O)N(C)C2CCOC2)no1 (configuration not stated)	-12%	nt	60*	-5%	37*	-26%
O=C(N/N=C/c1ccc(Cl)cc1Cl)c1n[nH]c2c1CCCC2	-5%	0%	67*	-5%	21*	-2%
COc1cccc(/C=N\n2c(C)nnc2C)c1OC	-2%	3%	-7	2%	-3	0%
O=C(O)COCC(=O)N1CCCN(c2ccc(C(F)(F)F)cn2)CC1	9%	7%	-9	-16%	-4	40µM*
O=C(CCS(=O)(=O)c1ccccc1)Nc1nc(-c2ccccn2)cs1	nt	nt	nt	-1%	nt	nt
Cc1ccc(SCc2ccc(C(=O)N3CCCC3)cc2)cc1	-9%	3%	96*	-18%	39*	19%
CCC(=O)Nc1cccc(-n2nnnc2SCC(=O)NCc2ccco2)c1	-3%	4%	29	-6%	8	-4%
CN1C(=O)CCS(=O)(=O)[C@H]1c1ccc(Cl)cc1	nt	10%	nt	nt	nt	nt
COc1ccccc1NC(=O)Nc1ccc(Br)cn1	-6%	3%	5	-11%	-5	1%
CCOC(=O)[C@]12CCCC=C1N(Cc1ccco1)C(=O)[C@H](CC(=O)NCCCN1CCCC1=O)C2	nt	nt	nt	-2%	nt	nt
SMILES	LmPK inh	Giardia FBPA inh	Shiga inhibitor	TbPYK inhibitor	Cycloheximide cs	Sm TGR inh
CC(C)c1nnc(NC(=O)c2nc(S(=O)(=O)Cc3ccccc3F)ncc2Cl)s1	-9%	nt	106*	-9%	56*	32µM*
COC[C@@H](c1ccc(C(F)(F)F)cc1)N1CCN(C2(C)CCN(C(=O)c3c(C)ncnc3C)CC2)C[C@@H]1C	nt	nt	nt	0%	nt	nt
O=C(O)COc1ccc(/C=N/n2c(COc3ccccc3)nc3ccccc3c2=O)cc1	2%	6%	40	9%	23	-8%
CN(C)C(=O)Oc1ccc(OCc2nc3ccccc3[nH]2)cc1	7.1µM*	3%	35*	?	24*	-5%
CC(C)CCNc1nc(-c2ccco2)c2c(c1C#N)CCCC2	-9%	0%	-6	-17%	3	40µM*
c1ccc(NCCSc2nc3ccccc3s2)cc1	nt	nt	nt	-8%	nt	nt
N#Cc1ccc(C(=O)Nc2cccc3ccccc23)c(F)c1	3%	-7%	nt	5%	6	2%
CC(C)(C)CC(=O)OCC(=O)[C@@]12OC(C)(C)O[C@@H]1C[C@H]1[C@@H]3CCC4=CC(=O)C=C[C@]4(C)[C@@]3(F)[C@@H](O)C[C@]12C	nt	nt	nt	6%	nt	nt
Cc1ccc(C)c(S(=O)(=O)Nc2cc(SCC(=O)O)c(O)c3ccccc23)c1	14µM*	2.2µM*	-1	16µM*	14*	3.5µM*
Cc1cc(C)c2c(NC(=O)CCl)nn(C)c2n1	-3%	-1%	26	0%	26	32µM*
COC(=O)CSc1ncnc2c1sc1nc(-c3ccco3)c3c(c12)CC(C)(C)OC3	2%	-8%	7	nt	-2	4µM*
COC(=O)c1ccccc1NC(=O)c1ccc(F)cc1F	nt	nt	-7	nt	10	nt
COc1ccc(NS(=O)(=O)c2cccc(-c3nnc(-c4ccccc4)o3)c2)cc1	-9%	-2%	57*	-15%	15*	-6%
CC(=O)c1sc(Nc2ccc(Oc3ccccc3)cc2)nc1C	nt	nt	nt	-2%	nt	nt
Cc1ccc(-c2nc3c4ccccc4n(Cc4cccc(Cl)c4)c(=O)n3n2)cc1	nt	nt	nt	3%	nt	1%
COc1cccc(C(=O)NCC(=O)NCc2cc(=O)n(C)c(=O)n2C)c1	1%	-2%	-10	-5%	-3	-16%
Cc1ccc(C)c(CN2C(=O)c3ccccc3S(=O)(=O)c3ccc(C(=O)N4CCc5ccccc54)cc32)c1	nt	nt	nt	-12%	nt	-5%
Cc1ccc(-c2ccc(=O)n(CCC(=O)N3CCC4(CC3)OCCO4)n2)cc1	12%	2%	138*	1%	46*	-4%
O=C(Nc1cccc(S(=O)(=O)NC2=NCCCCC2)c1)c1cc(-c2ccco2)nc2ccccc12	6%	-25%	-7	-15%	-1	11µM*
Cc1cccc(NC(=S)NNC(=O)c2nn(C)cc2Cl)c1	2%	5%	34	-17%	25*	14%
COc1ccccc1CC(=O)NCc1csc(-c2cccs2)n1	-2%	-7%	68*	-11%	47*	0%
O=C(CSc1ccc(-c2ccco2)nn1)Nc1ccc(F)cc1	-3%	nt	17	-17%	12	?
CCCOc1ccc(C(=O)Nc2nc(C)c(Cc3ccc4c(c3)OCO4)s2)cc1	-1%	3%	72*	8%	24*	6%
